Compound activity (PubChem)
This is a sample that favours compounds with a hit; in the whole collection about 5.7% have one here.
ssDAF12 agonist: S. stercoralis DAF-12 activation, primary screen; 370,000 tested, 1% active; AID 652126; activation, % at 6.8 µM; HEK293 ssDAF-12/GRIP1 lit1-tk-luc reporter, luminescence; % of 3 µM dafachronic acid response;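 active = activation above the mean over all tested compounds plus 3 SD, cut at about 0.9% in these data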;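 note: 0% = DMSO-only wells and 100% = 3 µM delta7-dafachronic acid wells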
hcDAF-12 act: activators of H. contortus DAF-12 nuclear receptor | 370,000 tested, 1.4% active | activation, % at 6.8 µM | HEK293 hcDAF-12 lit1-tk-luc reporter, luminescence; 0% DMSO, 100% Δ7-dafachronic acid;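 active = activation above the mean of all tested compounds plus 3 SD, cut at about 5.5% in these data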;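 note: 100% = response to 3 µM Δ7-dafachronic acid high control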
AHR activator: human AHR activation; AHR-responsive luciferase reporter cells, luminescence; activation, % at 5 µM; AID 2796; P35869; 320,000 tested, 2.5% active; in the data active = activation above about 47%;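 note: 0% = vehicle wells and 100% = reference agonist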
Target sequence (P35869 whole entry, looked up): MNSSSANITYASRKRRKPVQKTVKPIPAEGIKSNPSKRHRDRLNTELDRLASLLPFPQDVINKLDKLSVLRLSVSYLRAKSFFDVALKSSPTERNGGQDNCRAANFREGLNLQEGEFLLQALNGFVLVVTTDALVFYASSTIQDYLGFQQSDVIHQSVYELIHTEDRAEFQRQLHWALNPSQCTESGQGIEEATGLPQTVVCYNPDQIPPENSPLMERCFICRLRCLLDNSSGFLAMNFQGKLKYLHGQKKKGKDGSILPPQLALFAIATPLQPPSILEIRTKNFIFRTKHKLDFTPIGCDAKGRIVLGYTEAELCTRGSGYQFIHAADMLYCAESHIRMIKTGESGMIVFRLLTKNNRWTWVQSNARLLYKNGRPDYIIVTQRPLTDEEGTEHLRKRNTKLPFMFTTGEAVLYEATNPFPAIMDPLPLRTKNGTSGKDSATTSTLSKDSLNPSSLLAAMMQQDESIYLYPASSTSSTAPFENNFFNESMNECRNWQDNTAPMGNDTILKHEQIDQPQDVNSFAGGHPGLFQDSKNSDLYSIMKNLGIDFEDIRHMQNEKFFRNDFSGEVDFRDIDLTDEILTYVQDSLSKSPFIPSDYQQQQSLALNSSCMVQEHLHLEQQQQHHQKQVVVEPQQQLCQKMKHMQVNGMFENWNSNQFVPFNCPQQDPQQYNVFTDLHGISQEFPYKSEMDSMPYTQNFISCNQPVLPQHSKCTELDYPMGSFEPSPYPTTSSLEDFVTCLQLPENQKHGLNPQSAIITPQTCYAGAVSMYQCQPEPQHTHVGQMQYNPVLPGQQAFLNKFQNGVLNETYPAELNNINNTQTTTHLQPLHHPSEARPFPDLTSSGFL
DAX1 inh-1: DAX1 (NR0B1) inhibition, primary screen; AID 652010; 370,000 tested, 1.1% active; HEK293T StAR-luciferase reporter, SF-1/DAX-1 repression relief; inhibition, % at 6.8 µM;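 active = inhibition above the mean over all tested compounds plus 3 SD, cut at about 3.6% in these data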;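 note: 0% = DAX-1 cells with DMSO and 100% = cells lacking DAX-1 with DMSO; higher inhibition means more luminescence from relief of DAX-1 repression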
hgDAF-12 ag: activates the H. glycines DAF-12 receptor ligand-binding domain; 370,000 tested, 1.8% active; HEK293 GAL4-hgDAF12 UAS-luciferase reporter, agonist luminescence; normalized to butyrate control; activation, % at 6.8 µM;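 active = activation above a cutoff set at the mean of all screened compounds plus 3 SD, cut at about 10% in these data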;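 note: 0% = DMSO wells and 100% = sodium butyrate wells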
DAX1 inh-2: NR0B1 (DAX1) inhibition; HEK293 Gal4-DAX1 luciferase reporter, luminescence; 340,000 tested, 0.99% active; inhibition, % at 6.75 µM;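 active = inhibition above the mean over all tested compounds plus 3 SD, cut at about 4.2% in these data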;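 note: 0% = DAX1-transfected cells with DMSO and 100% = empty-vector control cells with DMSO; inhibition shows as a rise in luminescence from relieved DAX1 repression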
AHR act confirm: human AHR activation, confirmation. shares compounds with AHR activator. human cells, AHR-responsive luciferase reporter, luminescence. activation, % at 9 µM. 2,300 tested, 87% active. AID 2845; in the data active = activation above about 49%;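 note: HepG2 hepatoma cells carrying a DRE-driven firefly luciferase reporter; 0% = vehicle wells and 100% = reference agonist wells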
PXR act counter: counter-screen for AHR activators: human PXR activators. shares compounds with AHR activator. cell-based PXR reporter, luciferase luminescence. activation, % at 11.6 µM. 2,300 tested, 88% active. AID 434939; in the data active = activation above about 11%;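 note: human hepatoma DPX-2 cells expressing full-length human PXR; 0% = DMSO and 100% = reference agonist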
* marks the source's active call; other numbers are inactive results.

Results for COc1ccccc1-c1nnc(NC(C)=O)s1 ?
ssDAF12 agonist: 0.6; hcDAF-12 act: 2.6; AHR activator: 81.9*; DAX1 inh-1: 0.9; hgDAF-12 ag: 6.7; DAX1 inh-2: 2.5; AHR act confirm: 59.3*

How did CCOC(=O)C(NC(=O)Nc1ccc(F)cc1F)(Oc1ccc(F)cc1)C(F)(F)F (stereo not drawn) do in these assays?
ssDAF12 agonist: -1.4; hcDAF-12 act: 0.9; AHR activator: 0.0; DAX1 inh-1: 0.8; hgDAF-12 ag: -2.8; DAX1 inh-2: 1.4

What do the screens show for `COc1ccccc1CNC(=O)CN1NS(=O)(=O)c2ccccc2C1=O`?
ssDAF12 agonist: -1.4; hcDAF-12 act: 1.4; AHR activator: 0.2; DAX1 inh-1: -0.9; hgDAF-12 ag: -0.1; DAX1 inh-2: -0.1

Results for CCn1c(C(=O)NC2CCC(C)CC2)cc2sccc21 (stereo not drawn) ?
ssDAF12 agonist: -0.8; hcDAF-12 act: -1.3; AHR activator: 6.2; DAX1 inh-1: 0.7; hgDAF-12 ag: 6.9; DAX1 inh-2: 0.6

What do the screens show for `O=C(COC(=O)C1COc2ccccc2O1)Nc1cccc(Cl)c1` (stereo not drawn)?
ssDAF12 agonist: -0.7; hcDAF-12 act: 1.7; AHR activator: 3.5; DAX1 inh-1: -0.1; hgDAF-12 ag: 0.0; DAX1 inh-2: 0.3

How did COc1ccc(C(=O)Nc2ccccc2C(=O)Nc2ccccc2)cc1 do in these assays?
ssDAF12 agonist: -0.4; hcDAF-12 act: 1.7; DAX1 inh-1: 0.4; hgDAF-12 ag: 0.2; DAX1 inh-2: 1.3

Results for Cc1cc(C)c(C#N)c(OCC(=O)c2ccc(Br)cc2)n1 ?
ssDAF12 agonist: -0.9; hcDAF-12 act: -0.5; AHR activator: 101.3*; DAX1 inh-1: -0.1; hgDAF-12 ag: -1.3; DAX1 inh-2: 1.1; AHR act confirm: 106.2*; PXR act counter: 19.8*

What do the screens show for `COc1cc2oc(-c3ccc(O)cc3)cc(=O)c2c(O)c1OC`?
ssDAF12 agonist: -1.1; hcDAF-12 act: -2.2; AHR activator: 11.0; DAX1 inh-1: -1.7; hgDAF-12 ag: 3.0; DAX1 inh-2: -2.3

Results for Cc1ccccc1/C=c1\s/c(=C\C(=O)C(C)(C)C)[nH]c1=O ?
ssDAF12 agonist: -1.5; hcDAF-12 act: -1.0; AHR activator: 119.2*; DAX1 inh-1: -1.2; hgDAF-12 ag: -0.3; DAX1 inh-2: 0.8; AHR act confirm: 76.4*; PXR act counter: 104.9*

Results for COc1cc2cc(-c3ccc(OC)c(OC)c3C)nc(N)c2cc1OC ?
ssDAF12 agonist: -1.2; hcDAF-12 act: -1.9; AHR activator: 7.3; DAX1 inh-1: 0.6; hgDAF-12 ag: -5.3

Results for NC(=O)COC(=O)c1ccccc1Oc1ccccc1 ?
ssDAF12 agonist: -1.4; hcDAF-12 act: -0.5; AHR activator: 0.5; DAX1 inh-1: -0.6; hgDAF-12 ag: -2.2; DAX1 inh-2: 2.6

What do the screens show for `Cc1nn(CC(C)C)c2sc(C(=O)NC3CC(C)(C)NC(C)(C)C3)cc12`?
ssDAF12 agonist: -0.8; hcDAF-12 act: -0.1; AHR activator: -2.3; DAX1 inh-1: 0.2; hgDAF-12 ag: 3.8; DAX1 inh-2: -0.2

What do the screens show for `O=C1c2ccccc2C(=O)N1CCc1ccccn1`?
ssDAF12 agonist: -0.6; hcDAF-12 act: 1.3; AHR activator: 99.3*; DAX1 inh-1: 0.4; hgDAF-12 ag: 0.0; DAX1 inh-2: -0.6; AHR act confirm: 99.9*; PXR act counter: 10.1*

How did CN1CCN(c2ccc(-c3cccc(NC(=O)COc4ccc(Cl)cc4Cl)c3)nn2)CC1 do in these assays?
ssDAF12 agonist: -1.0; hcDAF-12 act: 2.0; AHR activator: 1.5; DAX1 inh-1: 3.5; hgDAF-12 ag: 8.2; DAX1 inh-2: 0.9

Results for c1ccc2nc3c(nc2c1)OCC1CCCCN31 (stereo not drawn) ?
ssDAF12 agonist: 0.8; hcDAF-12 act: 6.2*; AHR activator: 102.4*; DAX1 inh-1: 1.3; hgDAF-12 ag: 7.6; DAX1 inh-2: 3.7; AHR act confirm: 103.8*; PXR act counter: 46.2*

What do the screens show for `Cc1cc(C)n(C(=O)/C(C#N)=N/Nc2cc(Cl)cc(Cl)c2)n1`?
AHR activator: 21.2; DAX1 inh-2: 0.1

How did CCOc1cc(N)c(Cl)cc1C(=O)NCC1CN(Cc2ccc(F)cc2)CCO1 (stereo not drawn) do in these assays?
ssDAF12 agonist: -1.3; hcDAF-12 act: -1.1; AHR activator: 90.3*; DAX1 inh-1: -0.6; hgDAF-12 ag: -0.6; DAX1 inh-2: -1.8; AHR act confirm: 63.2*; PXR act counter: 180.8*

Results for Cc1c(NS(=O)(=O)c2cccs2)cccc1-c1nc2cccnc2s1 ?
ssDAF12 agonist: -1.6; hcDAF-12 act: -1.8; AHR activator: 3.9; DAX1 inh-1: 1.0; hgDAF-12 ag: -1.0; DAX1 inh-2: 1.5

Results for C=CCN1C(=O)C2(NNc3ccccc3O2)c2ccccc21 (stereo not drawn) ?
ssDAF12 agonist: -0.7; hcDAF-12 act: 1.2; AHR activator: 39.0; DAX1 inh-1: 0.7; hgDAF-12 ag: -0.7; DAX1 inh-2: 2.0

What do the screens show for `COc1ccc(NC(=O)c2ccc(S(=O)(=O)N3CCOCC3)o2)cc1`?
ssDAF12 agonist: -1.9; hcDAF-12 act: -1.5; AHR activator: 34.3; DAX1 inh-1: -0.2; hgDAF-12 ag: 0.5; DAX1 inh-2: 0.3

Results for COc1ccc(Cl)cc1NC(=O)C/C(C)=N/NC(=O)CCc1ccccc1 ?
ssDAF12 agonist: -0.1; hcDAF-12 act: 0.8; AHR activator: 15.8; DAX1 inh-1: -0.4; hgDAF-12 ag: -0.2; DAX1 inh-2: -0.5

What do the screens show for `Cc1ccc(N/N=C(\C#N)C(=N)N2CCOCC2)cc1`?
ssDAF12 agonist: 0.6; hcDAF-12 act: 3.0; AHR activator: 122.7*; DAX1 inh-1: 1.2; hgDAF-12 ag: 13.0*; DAX1 inh-2: 5.2*; AHR act confirm: 115.3*; PXR act counter: 16.5*

How did COCCn1c(C)cc(C(=O)CSc2nc3ccccc3s2)c1C do in these assays?
ssDAF12 agonist: -1.6; hcDAF-12 act: -2.1; AHR activator: 13.6; DAX1 inh-1: -0.8; hgDAF-12 ag: -7.4; DAX1 inh-2: -3.1

What do the screens show for `Cc1cc(C)n(-c2nc3c(c(=O)[nH]c(=O)n3C)n2Cc2ccc(F)cc2)n1`?
ssDAF12 agonist: -0.4; hcDAF-12 act: -0.9; AHR activator: 3.4; DAX1 inh-1: -1.0; hgDAF-12 ag: 1.9; DAX1 inh-2: 0.1

Results for O=C(NCc1ccco1)c1cc2nc(-c3ccc4c(c3)OCO4)cc(C(F)(F)F)n2n1 ?
ssDAF12 agonist: -1.8; hcDAF-12 act: 0.1; AHR activator: 63.1*; DAX1 inh-1: -1.8; hgDAF-12 ag: -1.7; DAX1 inh-2: 0.0
